Measurements from PubChem BioAssay (Tox21).
Inconclusive results are not listed. Where a call stands in place of a potency, no number is given. Active and inactive are the calls of the source. Calls follow the shape of the dose curve; as a rule, active = well fitted inhibition curve with a large enough effect in the repeat runs; inconclusive = weak or mixed curves; inactive = flat fitted curve, though single readings scatter.
Potency is read from the fitted curve at half-maximal effect.

What follows are molecules tested against Voltage-gated inwardly rectifying potassium channel KCNH2 (Homo sapiens) (UniProt Q12809) (assay: Human Ether-a-go-go-Related Gene (hERG) channel small molecule antagonists: fluorescence cell-based qHTS assay (AID 1671200; also: nearly all actives have a fitted effect of over 50% in size)). Conditions: hERG-U2OS cells, FluxOR thallium flux fluorescence; series mostly up to 76.8 µM.
Chain of Voltage-gated inwardly rectifying potassium channel KCNH2 (Homo sapiens) (Q12809 whole entry, looked up): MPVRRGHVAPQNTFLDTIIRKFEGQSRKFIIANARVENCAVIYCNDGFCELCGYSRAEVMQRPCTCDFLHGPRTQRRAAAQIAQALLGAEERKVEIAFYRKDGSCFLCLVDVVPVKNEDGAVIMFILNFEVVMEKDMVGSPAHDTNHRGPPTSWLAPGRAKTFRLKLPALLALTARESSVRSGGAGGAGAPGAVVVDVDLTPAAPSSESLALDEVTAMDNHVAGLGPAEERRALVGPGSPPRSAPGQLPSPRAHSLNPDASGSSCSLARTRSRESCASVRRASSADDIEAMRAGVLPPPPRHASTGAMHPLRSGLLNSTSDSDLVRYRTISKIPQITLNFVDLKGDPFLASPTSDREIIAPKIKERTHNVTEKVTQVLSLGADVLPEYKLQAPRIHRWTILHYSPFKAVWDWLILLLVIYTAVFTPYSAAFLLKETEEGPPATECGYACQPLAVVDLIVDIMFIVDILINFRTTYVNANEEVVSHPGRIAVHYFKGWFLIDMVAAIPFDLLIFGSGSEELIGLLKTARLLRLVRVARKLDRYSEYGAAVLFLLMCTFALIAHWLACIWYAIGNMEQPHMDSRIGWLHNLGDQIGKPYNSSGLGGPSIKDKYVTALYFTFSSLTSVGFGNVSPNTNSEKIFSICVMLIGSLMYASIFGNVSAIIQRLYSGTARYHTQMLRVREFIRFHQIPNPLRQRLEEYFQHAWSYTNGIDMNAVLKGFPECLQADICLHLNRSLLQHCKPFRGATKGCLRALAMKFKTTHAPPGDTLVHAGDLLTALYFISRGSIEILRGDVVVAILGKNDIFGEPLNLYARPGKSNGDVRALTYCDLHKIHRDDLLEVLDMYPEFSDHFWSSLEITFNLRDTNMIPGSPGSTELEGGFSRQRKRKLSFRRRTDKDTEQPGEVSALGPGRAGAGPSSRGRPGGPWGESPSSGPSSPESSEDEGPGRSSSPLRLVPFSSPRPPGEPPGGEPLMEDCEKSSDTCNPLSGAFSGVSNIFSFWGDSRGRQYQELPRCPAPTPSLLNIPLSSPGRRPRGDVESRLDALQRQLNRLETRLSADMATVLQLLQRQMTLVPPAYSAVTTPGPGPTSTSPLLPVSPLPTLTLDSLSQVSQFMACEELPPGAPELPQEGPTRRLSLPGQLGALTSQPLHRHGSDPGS
Outline: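 Cell line hERG-U2OS; dye FluxOR II, 1 h RT dark; Tl+ stimulus; ex 480/em 540 nm, read each second for 2 min.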
For `CCc1oc2ccccc2c1C(=O)c1cc(Br)c(O)c(Br)c1`, the Potency was 10.7 µM (active). For `C[C@H]1[C@H]2CC[C@H]3[C@@H]4CC=C5C[C@@H](N(C)C)CC[C@]5(C)[C@H]4CC[C@]23CN1C`, the Potency was “inactive”. For `Clc1ccc2cc3ccccc3cc2c1`, the Potency was “inactive”. With `Cc1cc(N)c(S(=O)(=O)O)cc1Cl` the Potency was “inactive”. For `CCC1=C[C@@H]2CN(C1)Cc1c([nH]c3ccccc13)[C@@](C(=O)OC)(c1cc3c(cc1OC)N(C)[C@H]1[C@@](O)(C(=O)OC)[C@H](OC(C)=O)[C@]4(CC)C=CCN5CC[C@]31[C@@H]54)C2`, the Potency was 6.74 µM (active). With `Oc1cccc2cc3cccc(O)c3c(O)c12` the Potency was “inactive”. With `C[n+]1cc2c3c(ccc2c2ccc4cc5c(cc4c21)OCO5)OCO3` the activity change, negative = inhibition was -0.0312% [at 15.8 µM] (inactive). For `CCCCCOc1ccccc1/C(=C\SC)n1ccnc1`, the Potency was 15.1 µM (active). In the case of `CCCCCCCCCCCC(=O)NCCCN(C)C`, the Potency is reported as 13.8 µM (active). With `CCCCCCCCCCCCCC[P+](CCCC)(CCCC)CCCC` (tested in a mixture with another compound) the Potency was 0.124 µM (active). With `Cc1cccc(CN2CCN(C(c3ccccc3)c3ccc(Cl)cc3)CC2)c1` (configuration not stated) the Potency was 2.39 µM (active). For `CC[C@@]1(O)C(=O)OCc2c1cc1n(c2=O)Cc2c-1nc1ccccc1c2/C=N/OC(C)(C)C`, the Potency was “inactive”. For `CCCCCCCCNC(C)C(O)c1ccc(SC(C)C)cc1` (configuration not stated), the Potency was 0.268 µM (active). `Oc1cccc(-c2c3nc(c(-c4cccc(O)c4)c4ccc([nH]4)c(-c4cccc(O)c4)c4nc(c(-c5cccc(O)c5)c5ccc2[nH]5)CC4)C=C3)c1` was tested, and the Potency was “inactive”. In the case of `NNC(=O)c1cccc(C(=O)NN)c1`, the Potency is reported as “inactive”. For `C/C(=C(/OCCOc1ccc(Cl)cc1)c1ccc(Cl)cc1Cl)n1ccnc1`, the Potency was 6.74 µM (active). For `Cc1cc(O)c(Cl)c(C)c1Cl`, the Potency was “inactive”. `O=C(NO)C1(NS(=O)(=O)c2ccc(Oc3ccc(F)cc3)cc2)CCOCC1` was tested, and the Potency was “inactive”. `Clc1ccc(C(Cn2ccnc2)OCc2ccc(Sc3ccccc3)cc2)c(Cl)c1` (configuration not stated) was tested, and the Potency was 9.52 µM (active). `CSc1ccc2c(c1)C(N1CCN(C)CC1)Cc1ccccc1S2` (configuration not stated) was tested, and the Potency was 1.07 µM (active). With `CCCCCCCCCCC=O` the Potency was “inactive”. For `CCOC(=O)/C=C(C)/C=C/C=C(C)/C=C/c1c(C)cc(OC)c(C)c1C`, the Potency was “inactive”.
